# Measured values as given in publication PMC4336329 (PLoS ONE, 2015).
# In all, about 310,000 compounds went through this assay and about 14,000 (4.5%) showed an effect of 50% or more. Effects have a minus sign here. The full list was thinned out, with strong results kept by preference.
# Molecular target: human ether-à-go-go-related gene (hERG) potassium channel (human, UniProt Q12809)
# Experiment: primary screen, population patch clamp on CHO cells stably expressing hERG; higher = less effect of the substance
# 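Further: peak tail current of the secondary pulse compared with the same well before compound.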
# Chain of human ether-à-go-go-related gene (hERG) potassium channel (Q12809 whole entry, looked up): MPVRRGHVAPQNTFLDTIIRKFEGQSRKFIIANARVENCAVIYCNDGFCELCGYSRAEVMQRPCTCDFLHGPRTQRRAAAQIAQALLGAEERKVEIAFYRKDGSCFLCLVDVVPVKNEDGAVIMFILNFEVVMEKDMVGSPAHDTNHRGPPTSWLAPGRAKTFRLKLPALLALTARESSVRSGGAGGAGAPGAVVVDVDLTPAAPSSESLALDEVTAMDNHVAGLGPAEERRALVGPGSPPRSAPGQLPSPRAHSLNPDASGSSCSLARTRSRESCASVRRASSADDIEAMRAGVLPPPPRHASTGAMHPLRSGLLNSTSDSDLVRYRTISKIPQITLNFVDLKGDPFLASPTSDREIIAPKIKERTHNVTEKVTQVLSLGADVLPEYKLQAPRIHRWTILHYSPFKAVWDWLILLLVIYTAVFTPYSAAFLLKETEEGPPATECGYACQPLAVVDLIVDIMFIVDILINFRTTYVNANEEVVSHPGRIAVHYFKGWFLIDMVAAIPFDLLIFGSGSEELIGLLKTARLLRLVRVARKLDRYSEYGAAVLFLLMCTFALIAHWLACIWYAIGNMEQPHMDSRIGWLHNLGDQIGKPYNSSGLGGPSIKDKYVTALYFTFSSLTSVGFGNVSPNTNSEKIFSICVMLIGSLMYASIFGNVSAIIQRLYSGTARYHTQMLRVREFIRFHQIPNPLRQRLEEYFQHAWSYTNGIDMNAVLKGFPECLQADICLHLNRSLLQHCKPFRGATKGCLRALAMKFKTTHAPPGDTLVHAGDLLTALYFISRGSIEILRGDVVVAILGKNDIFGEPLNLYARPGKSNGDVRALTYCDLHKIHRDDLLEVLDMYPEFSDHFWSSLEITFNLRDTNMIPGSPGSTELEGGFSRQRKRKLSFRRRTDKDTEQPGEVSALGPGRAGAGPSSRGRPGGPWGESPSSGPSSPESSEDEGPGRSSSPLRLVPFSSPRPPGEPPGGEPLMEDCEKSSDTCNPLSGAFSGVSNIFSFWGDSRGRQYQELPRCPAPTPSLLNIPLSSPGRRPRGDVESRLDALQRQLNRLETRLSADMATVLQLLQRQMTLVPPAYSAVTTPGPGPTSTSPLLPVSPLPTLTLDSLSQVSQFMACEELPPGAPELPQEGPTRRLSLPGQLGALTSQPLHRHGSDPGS
row,SMILES,"hERG current change (%, negative = inhibition) at 10uM"
1,CCCn1c(SCC(=O)N2CCN(C(=O)c3ccco3)CC2)nc2ccccc2c1=O,-82.8%
2,O=C(OCC(=O)N1CCCCC1)c1ccc2c(c1)C(=O)N(Cc1ccco1)C2=O,-28%
3,CC(C)CCNC(=O)C1CCCN(S(=O)(=O)c2ccc(F)cc2)C1 (stereo not shown),6.85%
4,Cc1occc1C(=O)N1CCN(c2ccc(Cl)cc2)CC1,-4.41%
5,CCc1ccc(OCC(=O)OCC(=O)c2c(N)n(C)c(=O)n(C)c2=O)cc1,10.2%
6,O=C(CSc1nc2ccccc2n1CC(=O)N1CCCC1)N1CCN(C(=O)c2ccco2)CC1,-0.921%
7,CCCCCN=Cc1c(C)[nH]n(-c2nc3ccccc3s2)c1=O,-65.5%
8,Cc1cc(N2CCN(C)CC2)nc2ccc(NC(=O)c3ccccc3F)cc12,-58.4%
9,CCOC(=O)C1(CCCc2ccccc2)CCN(C(=O)C2CCCO2)CC1 (stereo not shown),-25.7%
10,CN(CC(=O)Nc1ccccc1Cl)C(=O)Cn1cc(C(F)(F)F)cc(Cl)c1=O,-6.27%
11,COc1ccc(-c2cc3nc(C)cc(NCCO)n3n2)cc1,-33.6%
12,CCOC(C(=O)OCC(O)CN(CC)CC)(c1ccccc1)c1ccccc1.Cl (stereo not shown),-5.25%
13,O=C(Nc1ccc(SC(F)F)cc1)c1ccc2nccnc2c1,-17.1%
14,CC1=CC(C)(C)NC(=S)N1c1cc(C)cc(C)c1,10.5%
15,O=C(O)CNC(=O)c1nc(-c2ccccc2)n(-c2ccccc2)n1,22.9%
16,COc1ccc(OC)c(CN2CCCC(C(=O)N3CCCCC3)C2)c1.O=C(O)C(=O)O (stereo not shown),-32.1%
17,O=C(OC(C(=O)NCc1ccco1)c1ccc(Cl)cc1)c1cccs1 (stereo not shown),17.6%
18,C/C(=N\NC(=O)CN1CCN(c2ccc(F)cc2)CC1)c1ccco1,-30.3%
19,C=CCNc1cnn(-c2ccc(C)cc2)c(=O)c1Cl,-12.7%
20,COc1ccc(O)c(CN2CCC(n3nccc3NC(=O)CCOc3ccccc3)CC2)c1,-60.4%
21,CCOC(=O)N1CCN(C(=O)C2COc3ccccc3O2)CC1 (stereo not shown),-2.28%
22,CC(C)CCC(CCNCc1ccccn1)c1ccc2c(c1)OCO2.Cl (stereo not shown),-75.5%
23,O=C1CC(N2CCN(c3ccc(F)cc3)CC2)C(=O)N1Cc1ccccc1 (stereo not shown),-17.6%
24,O=[N+]([O-])c1cc([N+](=O)[O-])c2nonc2c1Nc1ccccc1O,10.3%
25,O=C1C=C(c2ccccc2)C(=O)N1Nc1ccccc1,-77.2%
26,CC(C)[C@H]1C(=O)Nc2ccccc2N1C(=O)N[C@@H](Cc1ccccc1)C(=O)N[C@@H](Cc1ccccc1)C(=O)O,5.66%
27,COc1ccc(C(=O)N(C)Cc2ccccc2)cc1Br,-8.29%
28,Cc1ccc(Cn2c(Sc3nnc(C)s3)nc3c2c(=O)[nH]c(=O)n3C)cc1,-46.8%

row,SMILES,"hERG current change (%, negative = inhibition) at 10uM"
1,OCCC1CN(Cc2ccon2)CCN1Cc1ccc(F)c(F)c1 (stereo not shown),-13.9%
2,COc1cc(OC)cc(C(=O)NCCNC(=O)c2ccccn2)c1,14.3%
3,CCn1c(C(=O)NCCCN2CCc3ccccc3C2)cc2sccc21,-64%
4,O=C(Cn1cc2c(n1)CCCCC2)NC1CCCCCC1,0.992%
5,Fc1ccc2c(c1)C(c1ccc(N3CCOCC3)cc1)=NNC(c1cccs1)=N2,-1.96%
6,O=c1c2cc(NC(=S)NCc3ccccn3)ccc2nc2n1CCCCC2,-6.42%
7,O=C(NCCO)c1cc2cc(Cl)cc(Cl)c2oc1=O,-3.65%
8,NC(=O)C1CCN(CC(O)COc2ccc(-c3ccccc3)cc2)CC1 (stereo not shown),-34.4%
9,CCOC(=O)C1CSC(CC(=O)Nc2ccc(Cl)cc2)C(=O)N1 (stereo not shown),-14.9%
10,CCC(C)(C(=O)NC1CCCCC1)N(C)C(=O)c1ccccn1 (stereo not shown),2.9%
11,CCOC(=O)C1CCN(C(=O)Cn2nc(CC)n3cccc3c2=O)CC1,-0.254%
12,CCCCCn1c(CN2CCN(Cc3ccccc3)CC2)nc2c1c(=O)n(C)c(=O)n2C,-68%
13,O=C(COC(=O)C1CCCCC1)Nc1ccc(N2CCCCC2)cc1,2.16%
14,COc1ccc(C(C(=O)NC2CCCCC2)N(C(=O)c2snc(C(N)=O)c2N)c2ccccc2OC)cc1 (stereo not shown),11.4%
15,CCC(C)(C)n1nnnc1C(c1ccc2ncccc2c1)N1CCCC(C)C1 (stereo not shown),-13.6%
16,O=C(O)c1ccc(/C=N/Nc2ncc(C(F)(F)F)cc2Cl)cc1,3.54%
17,CN1CCN(c2nc(-c3ccc(Cl)cc3Cl)nc3ccccc23)CC1,-73.9%
18,O=C(N/N=C/c1cn(-c2cccs2)nc1-c1ccccc1)c1ccc(O)cc1,13.8%
19,C=CCn1c(SCC(=O)N2CCc3ccccc3C2)nc2sc(CC)cc2c1=O,-34.5%
20,O=C(O)Cn1c2ccccc2c2ccccc21,30.5%
21,COc1ccc(NC(=O)c2cccnc2)cc1,-11.1%
22,C/C(=N/NC(=O)CN1CCN(S(=O)(=O)c2ccc(Br)cc2)CC1)c1ccco1,-68.9%
23,COCCn1c(SCC(=O)N2CCCCC2)nc2c([nH]c3ccccc32)c1=O,-20.5%
24,O=C(CCN1CCCCC1)N/N=C/c1ccc(Br)cc1,-77.8%
25,O=C1C(=O)N(CCN2CCOCC2)C(c2ccccc2F)/C1=C(\O)c1ccc(S(=O)(=O)N2CCOCC2)cc1 (stereo not shown),11.5%
26,CCN(CC(=O)NCc1cccs1)S(=O)(=O)c1ccc(NC(C)=O)cc1,-7.22%
27,COc1ccc(C(=O)N2CCN(Cc3ccc(OC)c(OC)c3)CC2)cc1.O=C(O)C(=O)O,0.702%
